# Data as given in ChEMBL document CHEMBL4888484, “Replenishing the malaria drug discovery pipeline: Screening and hit evaluation of the MMV Hit Generation Library 1 (HGL1) against asexual blood stage Plasmodium falciparum ,using a nano luciferase reporter read-out” (2022).
# Out of some 4,800 compounds screened, about 420 (8.8%) showed an effect of 50% or more. Only a selection was taken, and strong results are over-represented in it overall.
# Tested on: Plasmodium falciparum
# Experiment: Confirmatory screen in NF54 nanoGlo assay, in single point, at 2uM, 72h
# Format: functional, Erythrocyte
# Conditions: timepoint 72 hour
row,SMILES,% Inhibition [%]
1,COc1ccc(NC(=O)[C@@H]2COCC(=O)N2Cc2ccc(C)cc2)cc1,1
2,c1ccc(CC2=NCCc3ccccc32)cc1,65
3,O=C(Cn1nnc2ccccc21)N(Cc1ccccc1)C1(C(=O)Nc2ccc3c(c2)OCO3)CCCCC1,23
4,Clc1ccc(-c2onc3c2CCCC3)cc1,2
5,COC[C@H](NC(=O)c1cccc(F)c1Cl)C(N)=O,-8
6,Cc1cc(N)nc(Nc2ccc(Nc3ccccc3)cc2)n1,87
7,CNC[C@H]1CCCN1C(=O)c1ccc(-c2noc(C(F)(F)F)n2)cc1,29
8,Cc1nn2c(C(F)F)cc(-c3ccc4c(c3)OCO4)nc2c1Cl,-5
9,COc1ccc(C2=NN(C(C#N)c3cccc(OC)c3O)C(c3ccccc3)C2)cc1 (centres undefined),4
10,COc1ccccc1[C@H]1CC(O)=Nc2c1ncn2-c1cc(F)cc(F)c1,-4
11,CC1CCC(NC(=O)C(c2ccccc2)c2ccccc2)CC1 (centres undefined),10
12,COc1nn(C)cc1C(=O)N1CCC[C@H](Oc2cccnn2)C1,1
13,CC(=O)N[C@H]1[C@H](c2ccccc2)N(CCCc2ccccc2)CC[C@@]1(C)O,1
14,Cc1ccc(NC(=O)c2cn(CC3(O)CCN(Cc4ccccc4)CC3)nn2)c(C)c1,1
15,COc1ccc(C(=O)N2CC[C@H](c3nc(C4CCOCC4)no3)C2)cc1OC,2
16,COc1ccc(CNC(=O)c2ccc(N3C(=O)[C@@H]4Cc5c([nH]c6ccccc56)C(c5cccc(OC)c5)N4C3=O)cc2)cc1 (some centres undefined),49
17,CCN1CCC(NC(=O)CCc2c[nH]c3ccccc23)CC1,4
18,CC[C@H]1C(=O)NCCN1C(=O)c1cc(C)n[nH]1,7
19,CCC[C@H]1C(=O)NCCN1C(=O)c1cnn(CC2CCOCC2)c1C,8
20,Cc1coc(-c2cc(NC(=O)N(CCO)CC(F)F)ccc2C)n1,-5
21,COc1ccc(OC)c(NC(=O)CN2CCc3[nH]c4ccc(F)cc4c(=O)c3C2)c1,72
22,CN(CCNC(=O)CCc1cn(-c2ccccc2)nc1-c1ccc2c(c1)OCO2)C1CCCCC1,52
23,Brc1ccc2c(c1)CN(Cc1c[nH]cn1)CCO2,4
24,O=C(COc1ccccc1)Nc1ccc2c(c1)C(O)=Nc1cccnc1O2,58
25,Cc1ccc(C(=O)Nc2cc3c4c(c2)C2CCCC2CN4CC2CCCC32)cc1 (centres undefined),60
26,COc1ccc(C)c2sc(N(CCCn3ccnc3)C(=O)Cc3ccc(F)cc3)nc12,79

row,SMILES,% Inhibition [%]
1,COc1cc([C@@H]2C=C(c3ccc(Cl)cc3)Nc3ncnn32)ccc1OCc1ccc(Cl)cc1,3
2,O=C(Nc1cccc2cccnc12)c1cncc(Br)c1,-12
3,COC(=O)c1nc2ccccc2c(-c2cn(-c3ccc(C(F)(F)F)cc3)nn2)c1C(=O)OC,1
4,COc1ccc(N(Cc2ccc(F)cc2)S(=O)(=O)c2ccc3nncn3c2)cc1,-13
5,Cc1ccccc1Cn1nc2ccc(S(=O)(=O)N3CCOCC3)cn2c1=O,4
6,Cc1ccc(C(=O)N2CCC(N3C(=O)[C@H]4CCCN4C3=O)CC2)cc1,-9
7,CC1(C)C(NCC(O)COc2ccc(F)c(F)c2)[C@@H]2CCC[C@@H]21 (some centres undefined),72
8,C[C@H]1CCCN(C(=O)CNC(=O)Cc2ccccc2)CC1,-9
9,COC(=O)c1[nH]c(C)cc1NC(=O)C1=CCCCCC1,-2
10,Cc1cc(-c2csc(CN3C(=O)CNC3=O)n2)cc(C)c1F,-4
11,C=CCNC(=S)NS(=O)(=O)c1ccc(Cl)cc1,3
12,C[C@H](C#N)CNc1ncc(Br)cn1,1
13,CCCc1cc(-c2nc(-c3ccc(-n4nc(C)cc4N)cc3)no2)n(C)n1,48
14,Cn1ccnc1[C@@H](NC(=O)c1ccnn1C(F)F)C(C)(C)CO,-2
15,Cc1cc[n+]2c(-c3ccccc3)cc(-c3ccccc3)nc2c1,62
16,O=C(O)c1cc2c(cc1C(=O)Nc1ccc(Cl)cc1)=[O+]c1ccccc1-c1ccccc1[O+]=2,-17
17,CC1(C)CC[C@H](NC(=O)CCNc2ncccn2)c2ccccc21,-8
18,Cc1nn(-c2nc3ccccc3[nH]2)c(O)c1Cc1ccccc1,2
19,COc1cc2c(cc1OC)CN(c1noc(-c3ccccc3)n1)CC2,-5
20,CCc1ccc(CS(=O)(=O)NC(=O)c2cn3ccnc3s2)cc1,6
21,CC(C)(C)CC(=O)NC[C@H]1OC[C@@H](NC2CCCC2)[C@@H]1O,3
22,Cn1cc(N)c(Oc2ccc3c(c2)OCO3)n1,0
23,Clc1ccc(NC2(c3noc([C@@H]4CCCCO4)n3)CCC2)cc1,5
24,Cc1ccc(CC(=O)N2CCC(NC(=O)OC(C)(C)C)CC2C)o1 (centres undefined),-7
25,COc1ccc(-n2nc(C)c(Cc3ccc(Cl)cc3)c2O)cc1,0
26,COc1cccc(CNC(=O)CCC(=O)N(c2ccccc2)c2ccccc2)c1,7

row,SMILES,% Inhibition [%]
1,Cc1cc(N(CCO)C2CC2)nc(C2CC2)n1,-8
2,Cc1c(C(=O)NC[C@](C)(O)c2ccc(F)cc2F)cnn1C,7
3,COc1ccc(Cl)cc1C(=O)N(C1CCOCC1)[C@H]1CCCN(S(C)(=O)=O)C1,-9
4,Oc1ccccc1-c1cnc(C(F)(F)F)s1,94
5,Cc1ccc(C)c(S(=O)(=O)NCCNc2ccc(Nc3ccncc3)nn2)c1,28
6,CC(NCCn1cccn1)C(=O)N1c2ccccc2CC1C (centres undefined),-10
7,COc1ccc(COC(=O)c2cccnc2C)cn1,-9
8,Cc1nn(C)c(C)c1S(=O)(=O)N1CC[C@]2(CCN(c3cccnc3)C2)C1,1
9,O=C1CCC(=O)N1c1cnn(Cc2ccccc2)c1,1
10,CN1CCCN(c2ccnc3ccsc23)CC1,2
11,O=C(c1cnc(Nc2nc3ccccc3o2)nc1)N1CCN(c2ccccc2)CC1,0
12,CC(C)(C)[C@H]1CCc2c(sc(NC(=O)C3(F)C(F)(F)C(F)(F)C(F)(F)C(F)(F)C3(F)F)c2C#N)C1,50
13,CC#CCCC(=O)Nc1ccc(OC)cc1,-5
14,Cc1ccc(CNCCC2=CCCCC2)cc1,-2
15,Cc1ccc(CNC2CCN(C)CC2)c(OCc2ccco2)c1,-3
16,C#CCN(C(=O)c1ccncc1CC)c1nccs1,-10
17,O=C(Nc1ccccc1)c1ccc(Nc2ncc(-c3cccc(F)c3)cn2)cc1,-3
18,CCN(CCC1CCN(C(=O)Nc2ccc(OC3CCOCC3)c(C)c2)CC1)CC(C)C,-3
19,Cc1cnccc1NCCNC1CCN(c2ccc(Cl)cc2)CC1,99
20,Cc1ccc(-n2nc(C)cc2NC(=O)CN2CCCN(c3ccc(C(F)(F)F)cn3)CC2)cc1,6
21,C[C@](O)(CCc1ccccc1)C(=O)NCCc1ncc[nH]1,3
22,Cc1ccc2nc(C3CC3)cc(C(=O)N3C[C@@H](O)C[C@H]3CO)c2c1,-4
23,O=C(Nc1ccc(-c2nc3cnccc3o2)c(Cl)c1)c1sc2ccccc2c1Cl,-5
24,C=CCS(=O)(=O)NC(=O)c1cc(C)c(C)cc1Cl,-2
25,O=C(c1ccccc1)c1c[nH]c2c(F)cc(F)cc2c1=O,-5
26,CCc1nnc(COC(=O)c2csc(NC)n2)o1,6

row,SMILES,% Inhibition [%]
1,Cc1noc(C)c1CS(=O)(=O)CCC(=O)NC1CCCCC1,-11
2,CC(C)N1CCN(C(=O)CN2N=C(c3nc(-c4ccccc4)no3)CCC2=O)CC1,5
3,COc1ccc(C2=Nc3ccc(S(=O)(=O)N4CCOCC4)cc3S(=O)(=O)N2)cc1,-10
4,O=C(N[C@H]1C[C@@H]2C[C@H]1CN2C(=O)c1cccc(C(F)(F)F)c1)c1ccccc1,3
5,COc1ccc(OC)c(CN2C(=O)c3cc4c(OC)ccc(OC)c4n3C[C@]2(C(=O)NC2CCCCCC2)c2ccccc2)c1,18
6,Cc1nc2cc(NC(=O)[C@@]3(C)CCCN(C(=O)c4ccccc4)C3)ccc2o1,57
7,Cc1n[nH]c(C)c1NC(=O)C1=NO[C@@H](CNC(=O)OC(C)(C)C)C1,0
8,N#Cc1ccc(N[C@H]2CCCN(Cc3ccc(F)cc3F)C2=O)cn1,-10
9,CCN1CCN(C(=O)c2ccccc2N2CCC(NC(=O)c3cccc(Br)c3)CC2)CC1,44
10,CCCN1CCC(NCc2ccc(-c3cccc(Cl)c3Cl)o2)CC1,65
11,Oc1c(-n2cncn2)cnc2ncnn12,-7
12,N#Cc1c(CN2CCOCC2)cc(=O)n2c1[nH]c1ccccc12,-4
13,CCOc1ccc(C2c3[nH]c4ccccc4c3C[C@H]3C(=O)N(C4CCN(Cc5ccccc5)CC4)CC(=O)N23)cc1OC (some centres undefined),80
14,Cn1cc(-c2nn(S(=O)(=O)c3ccccc3)c(-c3cnn(C)c3)c2Cl)cn1,2
15,CN(Cc1nccn1C)C(=O)c1cc2ccccc2[nH]1,5
16,Cc1ccc(N2C[C@@H](c3nnc(NC(=O)Cc4ccc(Cl)cc4)o3)CC2=O)cc1,-13
17,Cc1nc(C(=O)Nc2[nH]c(=O)ncc2F)c(-c2ccccc2)o1,85
18,CCCN1C(=O)c2ccccc2N2C(=O)CC[C@@]12C(=O)Nc1ccc(OC)cc1,92
19,Cn1cccc1C(=O)NC1CCN(c2ccc(Cl)c(C#N)n2)CC1,-5
20,CC1(C)Oc2ccc(NC(=O)COc3ccccc3)cc2NC1=O,11
21,O=C(CCn1nc(-c2ccc(Br)cc2)ccc1=O)NCc1ccc2c(c1)OCO2,-4
22,COc1cccc(N2C(=O)C[C@]3(CC3(c3ccccc3)c3ccccc3)C2=O)c1,39
23,COc1cccc(CNCCCN2CCOCC2)c1OCc1ccc(Cl)cc1Cl,-1
24,COc1ccc(N2CCN(Cc3c(O)nc(O)c(C#N)c3C)CC2)cc1,-3
25,CC(C)C(=O)Nc1ccc(-c2cc(-c3ccc(NC(=O)C(C)C)cc3)nc(-c3ccncc3)n2)cc1,56
26,COc1ccccc1CNC(=O)c1nnn(-c2ccc3noc(-c4ccc(Cl)cc4)c3c2)c1C,-1
